Cycloheximide cs = counter-screen for Shiga toxin inhibitors: cycloheximide protein synthesis inhibition; 300,000 compounds, 12% hits; max response, %; cell reporter, cycloheximide protein synthesis inhibition counterscreen; in the data active = max response mostly above about 13%, no sharp cut-off; inactive = mostly below about 14%; note: read at 38.3 µM for the half of the compounds with a filed dose
Pf growth 96h = P. falciparum growth inhibition at 96 hours | Potency, µM (series often up to 28.7 µM), usual class: inhibitors | AID 504834 | P. falciparum luciferase reporter growth, 96 h | 320,000 compounds, 6.9% hits
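P. falciparum expressing integrated firefly luciferase grown in erythrocytes (2% hematocrit, 0.05% parasitemia final) with compounds for 96 hours at 37 C, 5% CO2. Growth inhibition read as loss of luminescence after adding luciferase detection reagent.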
NS1 function inh = blocks influenza NS1 protein function; Potency, µM (top dose mostly 46.1 µM); 270,000 compounds, 0.4% hits; AID 2326; calls by dose curve; note: actives are rising curves; nearly all actives have a fitted effect of over 50% in size
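Compounds were scored for reversing the slow growth caused by influenza A NS1 in S. cerevisiae, measured by optical density at 600 nm. Assay medium contained 2% galactose at pH 6.0; NS1-free yeast of the same strain were the positive control.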
Pf growth 48h = P. falciparum growth inhibition at 48 hours (one generation); P. falciparum luciferase growth in erythrocytes, 48 h; Potency, µM (doses to about 28.7 µM), hits mostly inhibitors; 310,000 compounds, 5.9% hits; AID 504832
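Erythrocytes infected with P. falciparum carrying an integrated firefly luciferase reporter (2% hematocrit, 0.1% parasitemia final) were exposed to compounds in RPMI 1640 with 0.5% Albumax at 37 C, 5% CO2. Growth inhibition was scored as reduced luminescence.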
Shiga inhibitor = blocks Shiga toxin action in Vero cells | 290,000 compounds, 9.2% hits | Vero cells, Shiga toxin protein synthesis inhibition reporter | inhibition, % at 38.7 µM; in the data active = inhibition mostly above about 28%, no sharp cut-off; inactive = mostly below about 43%
Numbers stand for hits; - = inactive; ? = inconclusive; . = no result shown; [ ] = dose if it differs, or a comment. Rows were chosen to be rich in hits. Some 21% of all compounds tested hit in one or more screens of this group. Unless noted, calls come from the whole dose curve; as a rule, active = well fitted inhibition curve with a large enough effect; inconclusive = small, poorly fitted or top-dose-only effect, or another doubt; inactive = no such curve, though single readings can be large or run the other way.

SMILES | Cycloheximide cs | Pf growth 96h | NS1 function inh | Pf growth 48h | Shiga inhibitor
Nc1nncn1C(=O)c1cccs1 | - | . | - | - | -
Cc1cc(C(=O)OCc2nnc(-c3ccccc3)o2)c(C)n1-c1ccccc1 | - | - | - | - | -
COc1ccc(-c2nc3c(n2O)CCc2c-3no[n+]2[O-])cc1 | 13 | - | - | - | -
COc1cccc(/C=C2\SC(=S)N(CCCC(=O)N3CCCCC3)C2=O)c1 | - | ? | - | ? | -
Cc1ccc2cc(CN(Cc3ccco3)C(=O)c3ccccc3)c(=O)[nH]c2c1C | - | - | - | - | -
COc1ccc(-c2nsc3c(SCC(=O)Nc4cc(C)ccc4C)ncnc23)cc1 | - | ? | - | ? | -
Cc1ccc(C(=O)Nc2ccc3c(c2)OCO3)cc1S(=O)(=O)N1CCCC1 | 46 | - | - | ? | 45
COC(=O)c1cc(NC(=O)c2cccc(Cl)c2)c(=O)oc1/C=C/Nc1cc(C)cc(C)c1 | - | - | . | - | 57.5
Cc1ccccc1-c1nc(S(=O)(=O)c2ccc(Br)cc2)c(NCc2cccnc2)o1 | - | . | - | 13.1µM | -
CCOc1ncccc1C(=O)Nc1cc(S(=O)(=O)N2CCCCC2)ccc1C | . | 9.28µM | . | 11.7µM | .
CC(C)N1CCN(Cc2ccccc2-c2ccco2)CC1CCO (centres undefined) | - | ? | - | - | -
CC(=O)C(Sc1nc(-c2ccco2)nc2c1c(=O)n(C)c(=O)n2C)C(=O)N(C)C (centres undefined) | . | . | - | . | .
CCC(C)NC(=O)c1cn(CC)c2cc(N3CCN(C(=O)c4ccco4)CC3)c(F)cc2c1=O (centres undefined) | - | 4.1µM | - | 5.9µM | -
CN(c1ccccc1)S(=O)(=O)c1ccc(NC(=O)C2CC2)cc1 | - | 6.6µM | - | - | -
C#Cc1ccc2c(c1)C(=O)N(C)Cc1c(C(=O)OCCCOC(=O)c3ncn4c3CN(C)C(=O)c3cc(C#C)ccc3-4)ncn1-2 | - | . | . | . | -
Cc1cc(Br)ccc1OCCCCNCCO | - | 10µM | - | ? | -
O=S(=O)(c1ccccc1)C1(S(=O)(=O)c2ccccc2)CCCC1 | - | ? | - | - | -
CCOC(=O)N1CCC(NC(=O)c2cc(C(=O)Nc3ccc(S(=O)(=O)N4CCCCC4)cc3)ccc2CO)CC1 | - | - | . | ? | -
CC1(C)CC(NC(=S)Nc2ccc([N+](=O)[O-])cc2)CC(C)(C)N1 | - | - | - | ? | -
Cc1cc(C(=O)Nc2cnc3ccccc3c2)ccc1[N+](=O)[O-] | 53 | -[5.75 µM] | . | - | 131
COc1cc(/C=C/C(=O)OCc2cn3cc(Cl)ccc3n2)ccc1O | - | ? | - | 10µM | -
O=C(O)c1ccccc1OCc1nc2ccccc2s1 | 65 | - | - | - | 110
CCn1cc(CN2CCN(C)C(CCO)C2)c2ccccc21 (centres undefined) | - | 13µM | - | - | -
CCc1cc2ccc(C)cc2nc1SCC(=O)NNC(=O)c1ccco1 | - | 4.7µM | - | - | -
CCc1ccc(NC(=O)c2cnn(-c3ccccc3)c2C)cc1 | 63 | - | - | - | 59
SMILES | Cycloheximide cs | Pf growth 96h | NS1 function inh | Pf growth 48h | Shiga inhibitor
CC(OC(=O)c1nsc(Cl)c1Cl)C(=O)NC(C)(C)C (centres undefined) | - | ? | - | - | -
CC[C@H]1OC(=O)[C@H](C)C(=O)[C@H](C)[C@@H](OC2O[C@H](C)C[C@H](N(C)C)[C@@H]2O)[C@@](C)(OC)C[C@@H](C)C(=O)[C@@H](C)C2N(CCCCn3cnc(-c4cccnc4)c3)C(=O)O[C@@]21C (some centres undefined) | . | 13µM | . | ? | .
CCCN1C(=O)S/C(=C/c2ccc(N3CCOCC3)o2)C1=O | 47 | - | - | - | 66
Cc1cc(C(=O)CN2C(=O)NC3(CCCCC3)C2=O)c(C)n1-c1ccc2c(c1)OCO2 | - | 13µM | - | ? | -
CCOC(=O)c1ccc(Nc2cc(C)nc(N3CCOCC3)n2)cc1 | - | ? | - | ? | -
Cc1ccc(NC(=S)NC2CCCCC2)cc1S(=O)(=O)N(C)C | 32 | - | - | - | 125
Cc1ccc(-n2c(SCC(=O)c3c(N)n(C4CC4)c(=O)[nH]c3=O)nnc2N2CCOCC2)cc1 | . | ? | . | 10µM | .
COc1ccc(NS(=O)(=O)c2cccc(C(=O)NCc3ccccn3)c2)cc1 | . | ? | . | - | .
C=CCn1c(N(C)C)nc2c1c(=O)[nH]c(=O)n2C | - | - | - | - | -
COc1cc(C)ccc1OCCCOc1ccccc1Br | 64 | - | - | - | 110
Cc1ccccc1CSc1nccn1-c1ccccc1 | - | ? | - | - | -
O=C1C2C3C=CC([C@@H]2C(=O)N1C1CC1)[C@H]1C(=O)N(C2CC2)C(=O)C31 (some centres undefined) | - | - | - | - | -
Cc1nc(SCC(=O)c2ccc(F)cc2)c([N+](=O)[O-])[nH]1 | - | 1.9µM | - | - | -
Cc1ccc(S(=O)(=O)c2cc(N3CCOCC3)nc(-c3ccccc3)n2)cc1 | - | 8.28µM | - | ? | -
Cc1nn(Cc2ccc(Cl)cc2)c(C)c1NC(=O)c1noc2c1CCCCC2 | - | - | - | ? | -
Cc1ccc(C)c(NC(=O)CCOc2ccccc2)c1 | - | ? | - | -[0.00184 µM] | -
O=[N+]([O-])c1ccc(O)c2ncccc12 | - | 9.53µM | - | 13.5µM | -
COc1ccc(/C=N/NC(=O)c2ccc3c(c2)OCCO3)cc1[N+](=O)[O-] | - | ? | - | - | -
CCCOC(=O)/C(=C\c1ccc([N+](=O)[O-])o1)NC(=O)c1ccccc1 | - | 0.415µM | - | ? | -
O=[N+]([O-])c1ccc(O)c(C(C#Cc2ccccc2)N2CCOCC2)c1 (centres undefined) | 26 | - | - | - | 66
Nn1c(SCC(=O)Nc2ccc(F)cc2)nnc1C1CCCCC1 | - | . | - | - | -
CN(CC(=O)Nc1ccccc1Br)C(=O)CN(C)C1CCCCC1 | . | - | . | - | .
Cc1c(C(=O)Nc2ccccc2F)cnn1-c1ccccc1 | 57 | - | - | - | 80
Cc1cc2ccc(OC(=O)c3ccc(N=C(N)N)cc3)cc2oc1=O | . | . | - | . | .
COc1ccc2c(C)cc(N3CCN(c4ccc(F)cc4)CC3)nc2c1 | - | . | - | ? | -
SMILES | Cycloheximide cs | Pf growth 96h | NS1 function inh | Pf growth 48h | Shiga inhibitor
CN1CCCN(Cc2ccc(Cl)cc2Cl)CC1 | - | - | - | . | -
O=C(N/N=C/C(Br)=C/c1ccccc1)C(O)c1ccccc1 (centres undefined) | 44 | - | - | - | 74
COc1cc(/C=N/NC(=O)C23CC4CC(CC(C4)C2)C3)cc(Br)c1O | - | - | - | - | 25.6
O=C(O)c1ccc(-n2cccn2)c([N+](=O)[O-])c1 | - | - | - | - | -
Cc1cc(C)c2oc(-c3ccc(Cl)c(NC(=O)c4ccc(C#N)cc4F)c3)nc2c1 | 48.1 | - | - | ? | 39.2
CC12CCC(=O)N1C(C(=O)Nc1ccc(F)c(Cl)c1)CS2 (centres undefined) | . | - | . | - | .
O=C1OC(CO)C(O)C(O)C1O (centres undefined) | . | - | . | - | .

Assay outcomes (PubChem)
